PubChem BioAssay (NCI)
This is part of a sample that, as a whole, favours compounds with a hit. Of some 83,000 tested, about 20% had one in any assay.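 How to read the values: 0–100, growth inhibition (40 = 60% inhibited); 0, no net growth; -100 to 0, cell death (-40 = 40% of starting cells died; -100 = all dead).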 Values without a mark were called inactive. Activity calls are given as the source filed them. The calls were made as follows: active = growth percent below 10; inactive = the rest.

The compounds below were run on OVCAR-3 ovarian (assay: NCI-60 one-dose screen, 48 h (100 = growth as untreated, 0 = no growth, -100 = all killed)). Conditions: 10 µM unless noted.

Question: For `COc1c(B(O)O)cccc1-c1nc2ccc3[nH]ncc3c2c2c1C1CCC2C1` (stereo not drawn), which growth is on record?
Answer: 59%

Question: For `O=C(Nc1ccc(Cl)cc1F)c1cc(F)ccc1O`, which growth is on record?
Answer: 9.51% (active)

Question: `O=c1oc2ccc(I)cc2c(=O)n1-c1ccc(I)cc1F` was tested. Which growth did it give?
Answer: 7.88% (active)

Question: How did the growth turn out when `NCCNc1nc2ccc(F)cc2c2c(=O)c3cc(F)ccc3sc12` was run?
Answer: 38.1%

Question: For `O=C(Nc1ccc(Br)cc1F)c1cc(F)ccc1O`, which growth is on record?
Answer: 9.86% (active)

Question: Which growth does the source give for `Cc1ccc(Nc2nc(N)c3ccccc3n2)cc1Cl` here?
Answer: 63.5%

Question: How did the growth turn out when `O=C1c2cc(I)ccc2Oc2cc([N+](=O)[O-])ccc2N1c1ccc(Cl)cc1F` was run?
Answer: 100%

Question: With `CC1=C(C(=O)OCC2CCN(C(=O)OC(C)(C)C)CC2)[C@H](c2cccc(Br)c2)C2=C(CC(C)(C)CC2=O)N1` as the compound, how does the growth read?
Answer: 30.9%

Question: How did the growth turn out when `O=C(c1ccccc1)N(C(=S)NCCc1ccc(Cl)cc1)c1ccc(Cl)cc1` was run?
Answer: 27.7%

Question: Which growth does the source give for `C#CCn1cc(C=C2C(=O)NC(=O)NC2=O)c2cc(Cl)ccc21` here?
Answer: 88.5%

Question: With `O=c1oc2ccc(Br)cc2c(=O)n1-c1ccc(F)cc1F` as the compound, how does the growth read?
Answer: 4.73% (active)

Question: How did the growth turn out when `O=C(Nc1ccc(Br)cc1F)c1cc(I)ccc1O` was run?
Answer: 4.89% (active)

Question: `O=c1oc2ccc(Cl)cc2c(=O)n1-c1cc(C(F)(F)F)cc(C(F)(F)F)c1` was tested. Which growth did it give?
Answer: 7.95% (active)

Question: How did the growth turn out when `O=c1oc2ccc(Br)cc2c(=O)n1-c1ccc(I)cc1F` was run?
Answer: 5.31% (active)

Question: `O=c1oc2ccc(-c3ccc(F)cc3F)cc2c(=O)n1-c1cccc(C(F)(F)F)c1` was tested. Which growth did it give?
Answer: 7.84% (active)

Question: For `O=c1oc2ccc(F)cc2c(=O)n1-c1ccc(Br)cc1F`, which growth is on record?
Answer: 5.94% (active)

Question: For `O=c1oc2ccc(I)cc2c(=O)n1-c1ccc(Br)cc1F`, which growth is on record?
Answer: 5.84% (active)

Question: How did the growth turn out when `Cc1nc(Nc2ccccn2)sc1C(=O)/C=C/c1ccc(Cl)cc1` was run?
Answer: -23.2% (active)

Question: Which growth does the source give for `Nc1cccc(Nc2cc(S(=O)(=O)O)c(N)c3c2C(=O)c2ccccc2C3=O)c1` here?
Answer: 103%

Question: With `COc1ccc2sc(N(Cc3cccnc3)C(=O)c3ccc(C#N)cc3)nc2c1` as the compound, how does the growth read?
Answer: 92.2%

Question: For `COc1cccc(C2=NN3C(C2)c2ccccc2OC3c2ccc(/C=C3\SC(=O)NC3=O)cc2)c1` (stereo not drawn), which growth is on record?
Answer: 102%

Question: How did the growth turn out when `O=C1c2cc(Br)ccc2Oc2cc([N+](=O)[O-])ccc2N1c1ccc(I)cc1F` was run?
Answer: 109%

Question: With `O=c1oc2ccc(Cl)cc2c(=O)n1-c1ccc(Cl)cc1F` as the compound, how does the growth read?
Answer: 5.29% (active)

Question: `COc1ccc(C2C3=C(COC3=O)N(CCO)c3cc4c(cc32)OCCO4)cc1` (stereo not drawn) was tested. Which growth did it give?
Answer: 50.4%

Question: `CC[C@]1(O)C[C@@H]2CN(CCc3c([nH]c4ccccc34)[C@@](C(=O)OC)(c3cc4c(cc3OC)N(C)[C@H]3[C@@](O)(C(=O)OC)[C@H](OC(=O)CCCBr)[C@]5(CC)C=CCN6CC[C@]43[C@@H]65)C2)C1` was tested. Which growth did it give?
Answer: -1.93% (active)

Question: With `O=C1c2cc(Cl)ccc2Oc2cc([N+](=O)[O-])ccc2N1c1ccc(F)cc1F` as the compound, how does the growth read?
Answer: 106%

Question: For `COc1ccccc1N1C(=N)S/C(=C\c2ccc(OCc3ccccc3F)cc2)C1=O`, which growth is on record?
Answer: 86.7%

Question: How did the growth turn out when `CC[C@]1(O)C[C@@H]2CN(CCc3c([nH]c4ccccc34)[C@@](C(=O)OC)(c3cc4c(cc3OC)N(C)[C@H]3[C@@](O)(C(=O)OC)[C@H](OC(C)=O)[C@]5(CC)C=CCN6CC[C@]43[C@@H]65)C2)C1` was run?
Answer: -4.09% (active)

Question: `O=c1c2cc(F)ccc2sc2c(NCCCNCCO)nc3ccc(Cl)cc3c12` was tested. Which growth did it give?
Answer: 68%

Question: For `COc1cc2cc3c(=O)n4c(cc5cc(OC)ncc54)c(=O)n3c2cn1`, which growth is on record?
Answer: 109%

Question: With `Nc1ccc(-c2nn3c(CCC(=O)c4nc5ncccc5[nH]4)nnc3s2)c(O)c1` as the compound, how does the growth read?
Answer: 100%

Question: Which growth does the source give for `O=c1oc2ccc(Br)cc2c(=O)n1-c1ccc(Cl)cc1F` here?
Answer: 7.85% (active)

Question: How did the growth turn out when `COc1ccc(/C=C2\NC(=O)NC2=O)cc1O` was run?
Answer: 116%

Question: How did the growth turn out when `CN(C)c1ccc(/C=C/c2ccnc3c(O)cccc23)cc1` was run?
Answer: 29.7%

Question: `O=C(c1ccccc1)N(C(=S)NCCc1ccc(Cl)cc1)c1ccccc1` was tested. Which growth did it give?
Answer: 98%

Question: Which growth does the source give for `O=c1oc2ccc(Cl)cc2c(=O)n1-c1ccc(F)cc1F` here?
Answer: 6.16% (active)

Question: Which growth does the source give for `CC(C)C[C@H](C(=O)N[C@@H](C)C(N)=O)N1CC=CCN(O)S1(=O)=O` here?
Answer: 110% [5 µM]

Question: For `O=C(Nc1ccc(Cl)cc1F)c1cc(I)ccc1O`, which growth is on record?
Answer: 10.4%

Question: With `O=C(CCc1nnc2sc(Cc3ccccc3Cl)nn12)c1nc2ncccc2[nH]1` as the compound, how does the growth read?
Answer: 96.9%

The compounds below were run on HS 578T breast in the same assay as above. Conditions: 10 µM unless noted.

Question: How did the growth turn out when `COc1c(B(O)O)cccc1-c1nc2ccc3[nH]ncc3c2c2c1C1CCC2C1` (stereo not drawn) was run?
Answer: 40.8%

Question: For `O=C(Nc1ccc(Cl)cc1F)c1cc(F)ccc1O`, which growth is on record?
Answer: 1.1% (active)

Question: `O=c1oc2ccc(I)cc2c(=O)n1-c1ccc(I)cc1F` was tested. Which growth did it give?
Answer: -4.47% (active)

Question: With `NCCNc1nc2ccc(F)cc2c2c(=O)c3cc(F)ccc3sc12` as the compound, how does the growth read?
Answer: 59.5%

Question: How did the growth turn out when `O=C(Nc1ccc(Br)cc1F)c1cc(F)ccc1O` was run?
Answer: 1.14% (active)

Question: With `Cc1ccc(Nc2nc(N)c3ccccc3n2)cc1Cl` as the compound, how does the growth read?
Answer: 101%

Question: How did the growth turn out when `O=C1c2cc(I)ccc2Oc2cc([N+](=O)[O-])ccc2N1c1ccc(Cl)cc1F` was run?
Answer: 88.6%

Question: For `CC1=C(C(=O)OCC2CCN(C(=O)OC(C)(C)C)CC2)[C@H](c2cccc(Br)c2)C2=C(CC(C)(C)CC2=O)N1`, which growth is on record?
Answer: 53.5%

Question: How did the growth turn out when `O=C(c1ccccc1)N(C(=S)NCCc1ccc(Cl)cc1)c1ccc(Cl)cc1` was run?
Answer: 62.5%

Question: How did the growth turn out when `C#CCn1cc(C=C2C(=O)NC(=O)NC2=O)c2cc(Cl)ccc21` was run?
Answer: 84%

Question: How did the growth turn out when `O=c1oc2ccc(Br)cc2c(=O)n1-c1ccc(F)cc1F` was run?
Answer: 5.31% (active)

Question: For `O=C(Nc1ccc(Br)cc1F)c1cc(I)ccc1O`, which growth is on record?
Answer: 7.43% (active)

Question: For `O=c1oc2ccc(Cl)cc2c(=O)n1-c1cc(C(F)(F)F)cc(C(F)(F)F)c1`, which growth is on record?
Answer: -15.1% (active)

Question: How did the growth turn out when `O=c1oc2ccc(Br)cc2c(=O)n1-c1ccc(I)cc1F` was run?
Answer: 0.536% (active)

Question: For `O=c1oc2ccc(-c3ccc(F)cc3F)cc2c(=O)n1-c1cccc(C(F)(F)F)c1`, which growth is on record?
Answer: 8.28% (active)

Question: Which growth does the source give for `O=c1oc2ccc(F)cc2c(=O)n1-c1ccc(Br)cc1F` here?
Answer: -3.75% (active)

Question: With `O=c1oc2ccc(I)cc2c(=O)n1-c1ccc(Br)cc1F` as the compound, how does the growth read?
Answer: -4.87% (active)

Question: How did the growth turn out when `Cc1nc(Nc2ccccn2)sc1C(=O)/C=C/c1ccc(Cl)cc1` was run?
Answer: 18.5%

Question: With `Nc1cccc(Nc2cc(S(=O)(=O)O)c(N)c3c2C(=O)c2ccccc2C3=O)c1` as the compound, how does the growth read?
Answer: 107%

Question: For `COc1ccc2sc(N(Cc3cccnc3)C(=O)c3ccc(C#N)cc3)nc2c1`, which growth is on record?
Answer: 85.1%

Question: How did the growth turn out when `COc1cccc(C2=NN3C(C2)c2ccccc2OC3c2ccc(/C=C3\SC(=O)NC3=O)cc2)c1` (stereo not drawn) was run?
Answer: 96.4%

Question: With `O=C1c2cc(Br)ccc2Oc2cc([N+](=O)[O-])ccc2N1c1ccc(I)cc1F` as the compound, how does the growth read?
Answer: 101%

Question: `O=c1oc2ccc(Cl)cc2c(=O)n1-c1ccc(Cl)cc1F` was tested. Which growth did it give?
Answer: -5.3% (active)

Question: With `COc1ccc(C2C3=C(COC3=O)N(CCO)c3cc4c(cc32)OCCO4)cc1` (stereo not drawn) as the compound, how does the growth read?
Answer: 71.6%

Question: With `CC[C@]1(O)C[C@@H]2CN(CCc3c([nH]c4ccccc34)[C@@](C(=O)OC)(c3cc4c(cc3OC)N(C)[C@H]3[C@@](O)(C(=O)OC)[C@H](OC(=O)CCCBr)[C@]5(CC)C=CCN6CC[C@]43[C@@H]65)C2)C1` as the compound, how does the growth read?
Answer: 8.92% (active)

Question: How did the growth turn out when `O=C1c2cc(Cl)ccc2Oc2cc([N+](=O)[O-])ccc2N1c1ccc(F)cc1F` was run?
Answer: 87.2%

Question: With `COc1ccccc1N1C(=N)S/C(=C\c2ccc(OCc3ccccc3F)cc2)C1=O` as the compound, how does the growth read?
Answer: 86.7%

Question: For `CC[C@]1(O)C[C@@H]2CN(CCc3c([nH]c4ccccc34)[C@@](C(=O)OC)(c3cc4c(cc3OC)N(C)[C@H]3[C@@](O)(C(=O)OC)[C@H](OC(C)=O)[C@]5(CC)C=CCN6CC[C@]43[C@@H]65)C2)C1`, which growth is on record?
Answer: 15.8%

Question: How did the growth turn out when `O=c1c2cc(F)ccc2sc2c(NCCCNCCO)nc3ccc(Cl)cc3c12` was run?
Answer: 56.8%

Question: For `COc1cc2cc3c(=O)n4c(cc5cc(OC)ncc54)c(=O)n3c2cn1`, which growth is on record?
Answer: 104%

Question: How did the growth turn out when `Nc1ccc(-c2nn3c(CCC(=O)c4nc5ncccc5[nH]4)nnc3s2)c(O)c1` was run?
Answer: 74%

Question: How did the growth turn out when `O=c1oc2ccc(Br)cc2c(=O)n1-c1ccc(Cl)cc1F` was run?
Answer: -5.24% (active)

Question: With `COc1ccc(/C=C2\NC(=O)NC2=O)cc1O` as the compound, how does the growth read?
Answer: 109%

Question: `CN(C)c1ccc(/C=C/c2ccnc3c(O)cccc23)cc1` was tested. Which growth did it give?
Answer: 43%

Question: For `O=C(c1ccccc1)N(C(=S)NCCc1ccc(Cl)cc1)c1ccccc1`, which growth is on record?
Answer: 112%

Question: Which growth does the source give for `O=c1oc2ccc(Cl)cc2c(=O)n1-c1ccc(F)cc1F` here?
Answer: 8.54% (active)

Question: With `CC(C)C[C@H](C(=O)N[C@@H](C)C(N)=O)N1CC=CCN(O)S1(=O)=O` as the compound, how does the growth read?
Answer: 110% [5 µM]

Question: How did the growth turn out when `O=C(Nc1ccc(Cl)cc1F)c1cc(I)ccc1O` was run?
Answer: 3.41% (active)

Question: `O=C(CCc1nnc2sc(Cc3ccccc3Cl)nn12)c1nc2ncccc2[nH]1` was tested. Which growth did it give?
Answer: 88.7%
